Experimental data published in PubChem BioAssay (NCI).
About 79,000 compounds went through this panel and 15% of them were active in at least one assay; those are over-represented in the sample as a whole. Unmarked numbers belong to inactive results. Active and inactive are the calls of the source. No stated cut-off is given here; in the data, active means growth inhibition above about 70%; inactive means the rest.

Tests used:
[1] = NCI Yeast Anticancer Drug Screen. Data for the rad50 strain (AID 155);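 further: 0% = growth of vehicle-only cultures of the same strain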; conditions: S. cerevisiae rad50 strain growth inhibition, active compounds read high
How it was run: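 Vehicle-treated cultures provide the reference for the growth inhibition reported for compound-exposed, repair-deficient yeast.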

[2] = NCI Yeast Anticancer Drug Screen. Data for the mec2-1 strain (AID 157); conditions: S. cerevisiae mec2-1 strain, active compounds read high
How it was run: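 Growth inhibition is read against vehicle-treated controls after compound exposure of the mec2-1 yeast strain, which is defective in DNA damage repair or cell cycle control.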

[3] = NCI Yeast Anticancer Drug Screen. Data for the sgs1 mgt1 strain (AID 161);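 further: 0% = growth of cultures given vehicle only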; conditions: S. cerevisiae sgs1 mgt1 strain, active compounds read high
How it was run: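 Growth of a repair-deficient yeast mutant was monitored after compound treatment and expressed as inhibition relative to vehicle-treated cultures.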

[4] = NCI Yeast Anticancer Drug Screen. Data for the cln2 rad14 strain (AID 165);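 further: 0% = growth equal to vehicle treated cultures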; conditions: S. cerevisiae cln2 rad14 strain, active compounds read high
How it was run: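 Growth inhibition, relative to vehicle-treated controls, is the read-out. The test organism is a yeast strain with defined genetic alterations, cln2 rad14.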

[5] = NCI Yeast Anticancer Drug Screen. Data for the bub3 strain (AID 167); conditions: S. cerevisiae bub3 mutant strain, active compounds read high
How it was run: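 Mutant yeast screening strain plus compound; vehicle-treated cultures serve as the 0% inhibition reference.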

[6] = NCI Yeast Anticancer Drug Screen. Data for the mlh1 rad18 strain (AID 175); conditions: S. cerevisiae mlh1 rad18 strain growth inhibition, active compounds read high
How it was run: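 Cells of a genetically altered yeast strain, deficient in DNA damage repair, were treated with compound. Their growth was then compared with that of vehicle-treated cultures to give inhibition.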

[7] = at 5.0 µM (retest, dose inferred, filed as 0.5)
[8] = at 50.0 µM (retest, dose inferred, filed as 5.0)

CN(C)c1ccc(/C=N/N=C(\C#N)[S][Sn]([Cl])([c]2ccccc2)[c]2ccccc2)cc1
growth inhibition [1, 7]: 98% (active)
growth inhibition [1, 8]: 95% (active)
growth inhibition ([1]; at 50.0 µM): 97.5% (active)
growth inhibition [2, 7]: 98% (active)
growth inhibition [2, 8]: 96% (active)
growth inhibition ([2]; at 50.0 µM): 97.3% (active)
growth inhibition [3, 7]: 98% (active)
growth inhibition [3, 8]: 96% (active)
growth inhibition ([3]; at 50.0 µM): 97.5% (active)
growth inhibition [4, 7]: 98% (active)
growth inhibition [4, 8]: 89% (active)
growth inhibition ([4]; at 50.0 µM): 95% (active)
growth inhibition [5, 7]: 98% (active)
growth inhibition [5, 8]: 95% (active)
growth inhibition ([5]; at 50.0 µM): 97% (active)
growth inhibition [6, 7]: 97% (active)
growth inhibition [6, 8]: 96% (active)
growth inhibition ([6]; at 50.0 µM): 97.2% (active)

O=S1(=O)CS(=O)(=O)OCCCO1
growth inhibition [1, 7]: 10%
growth inhibition [1, 8]: 10%
growth inhibition ([1]; at 50.0 µM): -15.7%
growth inhibition [2, 7]: 8%
growth inhibition [2, 8]: 8%
growth inhibition ([2]; at 50.0 µM): -32.8%
growth inhibition [3, 7]: 7%
growth inhibition [3, 8]: 15%
growth inhibition ([3]; at 50.0 µM): -23.4%
growth inhibition [4, 7]: 12%
growth inhibition [4, 8]: 9%
growth inhibition ([4]; at 50.0 µM): -9.45%
growth inhibition [5, 7]: 7%
growth inhibition [5, 8]: 7%
growth inhibition ([5]; at 50.0 µM): -30.1%
growth inhibition [6, 7]: 11%
growth inhibition [6, 8]: 16%
growth inhibition ([6]; at 50.0 µM): -59.5%

O=C1C=CC(=O)c2c1oc1ccccc21
growth inhibition [1, 7]: 14%
growth inhibition [1, 8]: 98% (active)
growth inhibition ([1]; at 50.0 µM): 60.7%
growth inhibition [2, 7]: 6%
growth inhibition [2, 8]: 99% (active)
growth inhibition ([2]; at 50.0 µM): 19%
growth inhibition [3, 7]: 13%
growth inhibition [3, 8]: 99% (active)
growth inhibition ([3]; at 50.0 µM): 16.2%
growth inhibition [4, 7]: 13%
growth inhibition [4, 8]: 79% (active)
growth inhibition ([4]; at 50.0 µM): 48.5%
growth inhibition [5, 7]: 30%
growth inhibition [5, 8]: 98% (active)
growth inhibition ([5]; at 50.0 µM): 36%
growth inhibition [6, 7]: 23%
growth inhibition [6, 8]: 98% (active)
growth inhibition ([6]; at 50.0 µM): 57.8%

CN(C)CCSc1cc(-c2ccccc2)c2ccccc2n1
growth inhibition [1, 7]: -7%
growth inhibition [1, 8]: 90% (active)
growth inhibition ([1]; at 50.0 µM): 59.5%
growth inhibition [2, 7]: 6%
growth inhibition [2, 8]: 87% (active)
growth inhibition ([2]; at 50.0 µM): 29.9%
growth inhibition [3, 7]: -8%
growth inhibition [3, 8]: 91% (active)
growth inhibition ([3]; at 50.0 µM): 39.9%
growth inhibition [4, 7]: 26%
growth inhibition [4, 8]: 94% (active)
growth inhibition ([4]; at 50.0 µM): 21.9%
growth inhibition [5, 7]: 9%
growth inhibition [5, 8]: 97% (active)
growth inhibition ([5]; at 50.0 µM): 53.7%
growth inhibition [6, 7]: 15%
growth inhibition [6, 8]: 92% (active)
growth inhibition ([6]; at 50.0 µM): 78.2% (active)

CCc1cc2c([nH]c3ccccc32)c(C)c1CCN(C)C
growth inhibition [1, 7]: -1%
growth inhibition [1, 8]: 23%
growth inhibition ([1]; at 50.0 µM): 35.1%
growth inhibition [2, 7]: 4%
growth inhibition [2, 8]: 23%
growth inhibition ([2]; at 50.0 µM): 3.65%
growth inhibition [3, 7]: 3%
growth inhibition [3, 8]: 46%
growth inhibition ([3]; at 50.0 µM): 1.45%
growth inhibition [4, 7]: -11%
growth inhibition [4, 8]: 24%
growth inhibition ([4]; at 50.0 µM): -14.6%
growth inhibition [5, 7]: -9%
growth inhibition [5, 8]: -5%
growth inhibition ([5]; at 50.0 µM): 12.6%
growth inhibition [6, 7]: -5%
growth inhibition [6, 8]: 43%
growth inhibition ([6]; at 50.0 µM): 69.8%

COC(=O)/C=C1/Nc2ccc(Cl)cc2C(=O)NC1=O
growth inhibition [1, 7]: 44%
growth inhibition [1, 8]: 56%
growth inhibition ([1]; at 50.0 µM): 39.3%
growth inhibition [2, 7]: 36%
growth inhibition [2, 8]: 45%
growth inhibition ([2]; at 50.0 µM): 27.2%
growth inhibition [3, 7]: 36%
growth inhibition [3, 8]: 54%
growth inhibition ([3]; at 50.0 µM): 58.9%
growth inhibition [4, 7]: 23%
growth inhibition [4, 8]: 42%
growth inhibition ([4]; at 50.0 µM): 28.9%
growth inhibition [5, 7]: 41%
growth inhibition [5, 8]: 80% (active)
growth inhibition ([5]; at 50.0 µM): 30.8%
growth inhibition [6, 7]: 40%
growth inhibition [6, 8]: 52%
growth inhibition ([6]; at 50.0 µM): 33.5%

Brc1cc2ccccc2c2ccccc12
growth inhibition [1, 7]: 11%
growth inhibition [1, 8]: 91% (active)
growth inhibition ([1]; at 50.0 µM): 75.1% (active)
growth inhibition [2, 7]: -7%
growth inhibition [2, 8]: 54%
growth inhibition ([2]; at 50.0 µM): 65.2%
growth inhibition [3, 7]: 7%
growth inhibition [3, 8]: 89% (active)
growth inhibition ([3]; at 50.0 µM): 59.8%
growth inhibition [4, 7]: 11%
growth inhibition [4, 8]: 28%
growth inhibition ([4]; at 50.0 µM): -16.1%
growth inhibition [5, 7]: 23%
growth inhibition [5, 8]: 81% (active)
growth inhibition ([5]; at 50.0 µM): 55.3%
growth inhibition [6, 7]: 41%
growth inhibition [6, 8]: 91% (active)
growth inhibition ([6]; at 50.0 µM): 40.8%

CN(C)CCCNc1ccc2c(=O)n(CCN(C)C)c(=O)n3c4ccccc4c(=O)c1c23
growth inhibition [1, 7]: 42%
growth inhibition [1, 8]: 69%
growth inhibition ([1]; at 50.0 µM): 71.7% (active)
growth inhibition [2, 7]: 29%
growth inhibition [2, 8]: 33%
growth inhibition ([2]; at 50.0 µM): 55%
growth inhibition [3, 7]: 28%
growth inhibition [3, 8]: 18%
growth inhibition ([3]; at 50.0 µM): 26.2%
growth inhibition [4, 7]: 40%
growth inhibition [4, 8]: 24%
growth inhibition ([4]; at 50.0 µM): 58.6%
growth inhibition [5, 7]: 61%
growth inhibition [5, 8]: 37%
growth inhibition ([5]; at 50.0 µM): 40.9%
growth inhibition [6, 7]: 55%
growth inhibition [6, 8]: 61%
growth inhibition ([6]; at 50.0 µM): 25.4%

N#CC1=CN=C2C=CC=C3N=C(C(Cl)(Cl)Cl)N=C1N32
growth inhibition [1, 7]: 19%
growth inhibition [1, 8]: 93% (active)
growth inhibition ([1]; at 50.0 µM): 49.9%
growth inhibition [2, 7]: 7%
growth inhibition [2, 8]: 97% (active)
growth inhibition ([2]; at 50.0 µM): 39.3%
growth inhibition [3, 7]: 28%
growth inhibition [3, 8]: 97% (active)
growth inhibition ([3]; at 50.0 µM): 87.2% (active)
growth inhibition [4, 7]: 2%
growth inhibition [4, 8]: 91% (active)
growth inhibition ([4]; at 50.0 µM): 14.8%
growth inhibition [5, 7]: -1%
growth inhibition [5, 8]: 89% (active)
growth inhibition ([5]; at 50.0 µM): 20.3%
growth inhibition [6, 7]: 25%
growth inhibition [6, 8]: 95% (active)
growth inhibition ([6]; at 50.0 µM): 76.8% (active)
